# Source: PubChem BioAssay
# Calls of active or inactive are those of the source.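 The calls were made as follows, unless noted: active = inhibition above 20% together with a positive visual image hit; inconclusive = visual image hit but inhibition not above 20%; inactive = no visual image hit.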
# Experiments:
# [1] = inhibitors of TNFa-induced NFkB p65 translocation, primary screen, imaging, HUVEC, MLSMR starter and 10KST1 sets (AID 438); conditions: HUVEC TNFa-induced p65 nuclear translocation; cell count: measured here: nuclei count (cytotoxicity indicator), at 2.08 µM; inhibition: at 2 µM, stronger effect = higher value, 0% TNFa-plus-vehicle, 100% no-TNFa wells;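 also: compound added about 3h40 before a 20 min TNFalpha stimulation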;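 as to inhibition: signal is the nuclear over cytoplasmic p65 intensity ratio per well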
# [2] = inhibitors of mutant huntingtin aggregation, primary screen, imaging, exon1htt(103Q)mCFP cells, high-content imaging (AID 483;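 active = visual image review flags a hit and inhibition of aggregation exceeds 20%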;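 also: compound exposure lasted 3 days before fixation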;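 as to nuclei count: percent of the per-plate median nuclei count of sample wells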); conditions: exon1htt(103Q)mCFP cell line, aggregate imaging, at 2 µM; inhibition of aggregation: stronger effect = higher value; nuclei count: measured here: cell count, toxicity
# [3] = inhibitors of E-selectin induction by TNFa, primary screen, imaging, HUVEC, immunofluorescence, MLSMR starter and 10KST1 sets (AID 487;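 active = visually confirmed hit in the image check and inhibition above 20%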;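 as to inhibition: signal is fraction of cell area covered by stained E-selectin grains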;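 as to nuclei count: 100% = median nuclei count of all wells on the same plate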); conditions: HUVEC TNFalpha-induced E-selectin immunofluorescence imaging, at 2 µM; inhibition: stronger effect = higher value; nuclei count: measured here: cell number, toxicity
# [4] = target: Voltage-gated potassium channel subunit beta-2 (Rattus norvegicus) (UniProt P62483); assay: KvBeta enzyme negative modulators, primary screen, biochemical, NADPH fluorescence (AID 622;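 active = fluorescence slope higher than the sample average by over 3 SD, cut at about -0.22 in these data, passing the limit was not always enough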;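 also: slope of raw intensity against log time taken from 70 to 1610 s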); conditions: recombinant KvBeta, 4-cyanobenzaldehyde reduction, at 10 µM, stronger effect = higher value
# [5] = target: Voltage-gated potassium channel subunit beta-2 (Rattus norvegicus) (UniProt P62483); assay: KvBeta positive modulators, primary screen, biochemical, NADPH fluorescence (AID 623;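 active = NADPH fluorescence slope more negative than the mean of all samples by about 3 SD, 99.7% confidence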;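 also: fluorescence intensity change per second fitted from 20 to 320 s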); conditions: Recombinant KvBeta, NADPH fluorescence decrease slope, 10 min; at 10 µM; stronger effect = lower value
# [6] = target: Alpha-2C adrenergic receptor (Homo sapiens) (UniProt P18825); assay: modulators of alpha2C/GIRK thallium flux, primary screen, cell-based, HEK293 alpha2C/GIRK1/2 (AID 624;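 active = fluorescence slope after compound addition differing from the mean of all screened samples at 99.7% confidence, in either direction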;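 also: slope of fluorescence ratio to pre-addition baseline per second over 15 to 24 s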); conditions: thallium flux BTC fluorescence, at 10 µM, actives lie on both sides
# [7] = inhibitors of Sendai virus-induced IRF3 signaling, primary screen, TLR/RLR signaling modifier project, cell-based, Sendai virus stimulus, luciferase, 10K MLSCN set (AID 602276;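 active = inhibition at or above 50% at 10 µM; inactive = inhibition below 50%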;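 also: firefly luciferase from ISG56 promoter only with Renilla not read in this screen; 0% = Sendai virus plus DMSO and 100% = medium plus DMSO without virus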); conditions: HEK293 RL24 IRF3 luciferase reporter, at 10 µM, stronger effect = higher value
# [8] = inhibitors of poly I:C-induced TLR3 signaling, primary screen, cell-based, poly I:C stimulus, luciferase, 10K MLSCN set (AID 602277;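 active = inhibition of the reporter signal at or above 50%; inactive = inhibition below 50%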); conditions: HEK293-TLR3 RL24 IRF3 luciferase reporter, at 10 µM, stronger effect = higher value
# Alpha-2C adrenergic receptor (Homo sapiens), sequence (P18825 whole entry, looked up): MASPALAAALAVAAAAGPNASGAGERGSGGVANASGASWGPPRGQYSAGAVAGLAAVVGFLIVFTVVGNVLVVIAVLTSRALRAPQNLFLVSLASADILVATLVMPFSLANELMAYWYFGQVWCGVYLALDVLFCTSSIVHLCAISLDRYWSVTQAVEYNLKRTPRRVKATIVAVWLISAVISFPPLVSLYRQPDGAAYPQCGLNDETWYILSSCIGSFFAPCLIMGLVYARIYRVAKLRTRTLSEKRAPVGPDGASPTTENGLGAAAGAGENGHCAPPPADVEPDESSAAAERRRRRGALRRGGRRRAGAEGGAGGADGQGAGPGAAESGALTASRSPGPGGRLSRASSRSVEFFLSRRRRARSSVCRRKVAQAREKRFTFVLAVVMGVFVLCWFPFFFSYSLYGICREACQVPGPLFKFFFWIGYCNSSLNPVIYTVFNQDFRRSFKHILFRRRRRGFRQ
# Voltage-gated potassium channel subunit beta-2 (Rattus norvegicus), sequence (P62483 whole entry, looked up): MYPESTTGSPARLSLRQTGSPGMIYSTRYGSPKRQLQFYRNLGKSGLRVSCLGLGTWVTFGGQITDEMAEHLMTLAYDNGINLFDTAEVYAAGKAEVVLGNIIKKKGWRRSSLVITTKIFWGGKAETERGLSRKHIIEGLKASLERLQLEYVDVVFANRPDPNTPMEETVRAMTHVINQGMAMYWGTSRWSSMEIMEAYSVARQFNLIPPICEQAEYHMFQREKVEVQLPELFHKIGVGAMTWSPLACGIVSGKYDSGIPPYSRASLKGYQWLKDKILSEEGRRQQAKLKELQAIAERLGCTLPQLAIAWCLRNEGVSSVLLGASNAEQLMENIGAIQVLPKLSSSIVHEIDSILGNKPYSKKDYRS
smiles,measurement,setting,value
CCn1c(SCC(=O)c2ccc(F)cc2)nnc1-c1ccoc1C,cell count,[1],423
same,inhibition,[1],-19.4% (inactive)
same,inhibition of aggregation,[2],-1.3% (inactive)
same,nuclei count,[2],78%
same,inhibition,[3],-50.4% (inactive)
same,nuclei count,[3],103%
same,fluorescence slope,[4],-0.607 (inactive)
same,NADPH fluorescence slope,[5],1.4e-05 (inactive)
same,slope,[6],0.00696 (inactive)
same,inhibition,[7],6.99% (inactive)
same,inhibition,[8],11.7% (inactive)
COC(=O)Cc1c(C)c2ccc(OCC(=O)N3CCOCC3)cc2oc1=O,cell count,[1],439
same,inhibition,[1],15.7% (inactive)
same,inhibition of aggregation,[2],7.7% (inactive)
same,nuclei count,[2],113%
same,inhibition,[3],-28.7% (inactive)
same,nuclei count,[3],74.6%
same,fluorescence slope,[4],-0.363 (inactive)
same,NADPH fluorescence slope,[5],-1.5e-05 (inactive)
same,slope,[6],0.00545 (inactive)
same,inhibition,[7],17.8% (inactive)
same,inhibition,[8],13.9% (inactive)
CCN(CC)CCN1C(=O)Cn2c(C)c(C)c3cccc1c32,cell count,[1],426
same,inhibition,[1],-6.7% (inactive)
same,inhibition of aggregation,[2],18.6% (inactive)
same,nuclei count,[2],93.7%
same,inhibition,[3],-102% (inactive)
same,nuclei count,[3],232%
same,fluorescence slope,[4],-0.434 (inactive)
same,NADPH fluorescence slope,[5],-1.1e-05 (inactive)
same,slope,[6],0.00506 (inactive)
same,inhibition,[7],15% (inactive)
same,inhibition,[8],24.1% (inactive)
FC(F)(F)c1cccc(N2CCN(Cc3cccnc3)CC2)c1,cell count,[1],447
same,inhibition,[1],-3.8% (inactive)
same,inhibition of aggregation,[2],-15.1% (inactive)
same,nuclei count,[2],109%
same,inhibition,[3],-57.5% (inactive)
same,nuclei count,[3],127%
same,fluorescence slope,[4],-0.505 (inactive)
same,NADPH fluorescence slope,[5],-6.8e-05 (inactive)
same,slope,[6],0.00521 (inactive)
same,inhibition,[7],17.4% (inactive)
same,inhibition,[8],12.1% (inactive)
C=CCn1c(SCC(=O)Nc2ccccc2OC)nnc1-c1ccco1,cell count,[1],736
same,inhibition,[1],11% (inactive)
same,inhibition of aggregation,[2],1.8% (inactive)
same,nuclei count,[2],105%
same,inhibition,[3],0.9% (inactive)
same,nuclei count,[3],120%
same,fluorescence slope,[4],-0.494 (inactive)
same,NADPH fluorescence slope,[5],-5.8e-05 (inactive)
same,slope,[6],0.00624 (inactive)
same,inhibition,[7],20.4% (inactive)
same,inhibition,[8],22.4% (inactive)
Cc1ccc(-c2nnc(N3CCN(C(=O)CN4C(=O)c5ccccc5C4=O)CC3)c3ccccc23)cc1,cell count,[1],375
same,inhibition,[1],10.2% (inactive)
same,inhibition of aggregation,[2],-15.9% (inactive)
same,nuclei count,[2],109%
same,inhibition,[3],-158% (inactive)
same,nuclei count,[3],133%
same,fluorescence slope,[4],-0.468 (inactive)
same,NADPH fluorescence slope,[5],-5.9e-05 (inactive)
same,slope,[6],0.00522 (inactive)
same,inhibition,[7],8.25% (inactive)
same,inhibition,[8],12.9% (inactive)
CCN(C(=O)c1cn(C)c(=O)c2cc(OC)c(OC)cc12)c1ccccc1C,cell count,[1],175
same,inhibition,[1],0.3% (inactive)
same,inhibition of aggregation,[2],12.8% (inactive)
same,nuclei count,[2],94.1%
same,inhibition,[3],-21.1% (inactive)
same,nuclei count,[3],114%
same,fluorescence slope,[4],-0.59 (inactive)
same,NADPH fluorescence slope,[5],-2.6e-05 (inactive)
same,slope,[6],0.00574 (inactive)
same,inhibition,[7],0.738% (inactive)
same,inhibition,[8],16.5% (inactive)
O=C(NCC(F)(F)F)Nc1cccnc1,cell count,[1],309
same,inhibition,[1],6.5% (inactive)
same,inhibition of aggregation,[2],-5.6% (inactive)
same,nuclei count,[2],100%
same,inhibition,[3],-117% (inactive)
same,nuclei count,[3],119%
same,fluorescence slope,[4],-0.318 (inactive)
same,NADPH fluorescence slope,[5],-5.2e-05 (inactive)
same,slope,[6],0.00372 (inactive)
same,inhibition,[7],-2.55% (inactive)
same,inhibition,[8],3.81% (inactive)
CCOc1cccc(C(=O)N2CCCCC2c2cccnc2)c1 (stereo not given),cell count,[1],269
same,inhibition,[1],-0.4% (inactive)
same,inhibition of aggregation,[2],-24.6% (inactive)
same,nuclei count,[2],95.1%
same,inhibition,[3],-148% (inactive)
same,nuclei count,[3],101%
same,fluorescence slope,[4],-0.526 (inactive)
same,NADPH fluorescence slope,[5],-4.2e-05 (inactive)
same,slope,[6],0.00421 (inactive)
same,inhibition,[7],9.72% (inactive)
same,inhibition,[8],19.7% (inactive)
O=C(CN1C(=O)CCS(=O)(=O)c2ccccc21)NCc1ccc(F)cc1,cell count,[1],529
same,inhibition,[1],-7.7% (inactive)
same,inhibition of aggregation,[2],13.4% (inactive)
same,nuclei count,[2],95.8%
same,inhibition,[3],-92.3% (inactive)
same,nuclei count,[3],124%
same,fluorescence slope,[4],-0.395 (inactive)
same,NADPH fluorescence slope,[5],-7.6e-05 (inactive)
same,slope,[6],0.00557 (inactive)
same,inhibition,[7],15.3% (inactive)
same,inhibition,[8],8.14% (inactive)
